Bioassay records (PubChem)
L3MBTL1 block: L3MBTL1 (human) inhibition. AlphaScreen L3MBTL1–H3K9me1 peptide binding. Potency, µM (highest dose often 57.1 µM), usual class: inhibitors. hit rate 0.66% among 230,000. Q9Y468; note: nearly all actives have a fitted effect of over 60% in size
Target sequence (Q9Y468 whole entry, looked up): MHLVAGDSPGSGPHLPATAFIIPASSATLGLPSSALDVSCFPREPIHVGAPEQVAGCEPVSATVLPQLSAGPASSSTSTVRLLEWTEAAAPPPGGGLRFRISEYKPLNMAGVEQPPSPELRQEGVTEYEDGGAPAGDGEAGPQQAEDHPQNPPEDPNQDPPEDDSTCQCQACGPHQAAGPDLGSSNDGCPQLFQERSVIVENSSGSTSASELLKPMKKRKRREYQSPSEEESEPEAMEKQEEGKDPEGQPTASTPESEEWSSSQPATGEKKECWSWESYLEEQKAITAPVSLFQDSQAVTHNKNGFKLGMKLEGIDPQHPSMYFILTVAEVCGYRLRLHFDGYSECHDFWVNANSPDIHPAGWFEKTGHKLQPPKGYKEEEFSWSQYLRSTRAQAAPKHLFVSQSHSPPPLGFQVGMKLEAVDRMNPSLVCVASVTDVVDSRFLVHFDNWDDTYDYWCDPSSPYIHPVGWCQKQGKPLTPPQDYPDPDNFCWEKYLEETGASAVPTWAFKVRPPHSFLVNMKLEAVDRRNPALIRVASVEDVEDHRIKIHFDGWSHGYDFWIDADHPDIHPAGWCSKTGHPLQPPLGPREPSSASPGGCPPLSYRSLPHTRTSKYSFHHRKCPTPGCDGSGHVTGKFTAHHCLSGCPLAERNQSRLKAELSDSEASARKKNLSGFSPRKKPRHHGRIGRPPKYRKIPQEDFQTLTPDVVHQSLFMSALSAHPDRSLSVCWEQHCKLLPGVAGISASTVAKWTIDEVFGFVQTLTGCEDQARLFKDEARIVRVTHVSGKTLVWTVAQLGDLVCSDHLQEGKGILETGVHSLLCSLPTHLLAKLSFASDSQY
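First, the protein-peptide complex forms for 30 min at room temperature (L3MBTL1 50 nM, biotinylated H3K9me1 peptide 75 nM). Next, compounds are pin-transferred and incubated 30 min. Finally, AlphaScreen beads are added and read after 30 min.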
BAZ2B block: BAZ2B (human) inhibition | Potency, µM (doses to about 114 µM), most hits filed as inhibitors | AlphaScreen BAZ2B-H3K14Ac peptide displacement | hit rate 4.4% among 360,000; note: nearly all actives have a fitted effect of over 60% in size
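Inhibition is scored as reduced AlphaScreen emission. The BAZ2B/b-H3(5-23)K14Ac complex (50 nM each) in PBS pH 7.4, 0.01% Tween-20 meets compound (up to 110 uM) for 30 min at RT before bead addition.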
Sfp PPTase inh: blocks B. subtilis Sfp PPTase activity; Q9F4F7; Biochemical Sfp PPTase activity, qHTS; Potency, µM, usual class: inhibitors; hit rate 3.5% among 310,000; AID 1490;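 note: the enzyme is Sfp with the accession as filed and its product quenches rhodamine fluorescence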
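Fluorescence-quenching assay with 15 nM Sfp, 5 uM rhodamine-CoA and 12.5 uM BHQ-2-labelled ybbR peptide in pH 7.6 Hepes/MgCl2 buffer. Enzyme was pre-incubated with compound for 15 min at room temperature. Rate was taken from the 30-min fluorescence change (525/598 nm).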
JMJD2A Tudor: blocks the human JMJD2A Tudor domain; Potency, µM (titrated, usually from 114 µM), actives largely listed as inhibitors; AlphaScreen JMJD2A-Tudor / H3K4me3 peptide binding; hit rate 4.4% among 390,000; AID 504339; note: nearly all actives have a fitted effect of over 50% in size
G9a inh: blocks human histone lysine methyltransferase G9a. Potency, µM (highest dose often 102 µM), most hits filed as inhibitors. G9a H3K9 monomethylation, AlphaScreen, 2 h. hit rate 8.8% among 350,000. Q96KQ7; note: nearly all actives have a fitted effect of over 75% in size
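G9a (20 nM) was preincubated 15 min with compound, then reacted 2 h at room temperature with 500 nM biotin-H3K9 peptide and 20 µM SAM. Monomethyl-H3K9 detected by AlphaScreen using anti-H3K9me1 antibody.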
HP1b chromo inh: HP1-beta chromodomain-methylated histone interaction inhibition; Potency, µM (doses to about 114 µM), actives largely listed as inhibitors; hit rate 0.56% among 390,000; AlphaScreen HP1-beta / biotin-H3K9me3 peptide binding; AID 540317; P83916; note: nearly all actives have a fitted effect of over 70% in size
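Compound inhibition of the preformed complex between 50 nM HP1-beta and 50 nM biotinylated H3K9me3 peptide was read by AlphaScreen. Buffer was PBS pH 7.4 with 0.01% Tween-20. Incubations ran 30 min at room temperature, with 10 ug/mL donor/acceptor beads.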
Numbers stand for hits; [ ] = dose if it differs, or a comment. Most compounds without a hit are left out; they make up all but 12% or so of the library. Calls come from the whole dose curve; as a rule, active = well fitted curve in the direction sought with a large enough effect; inconclusive = small, poorly fitted or top-dose-only effect, or another doubt; inactive = no such curve, though single readings can be large; an effect the other way counts as inactive or inconclusive.

What do the screens show for `Cc1ccc(N/N=C(\C#N)C(N)=S)c(C)c1`?
L3MBTL1 block: inactive; BAZ2B block: inconclusive; Sfp PPTase inh: inconclusive; JMJD2A Tudor: 45µM; G9a inh: 10µM; HP1b chromo inh: inconclusive

Results for C[C@H](Nc1ccc(C(F)(F)F)cc1[N+](=O)[O-])C(=O)O ?
L3MBTL1 block: inactive; BAZ2B block: inactive; Sfp PPTase inh: inactive; JMJD2A Tudor: inactive; G9a inh: 56.2µM; HP1b chromo inh: inactive

What do the screens show for `Oc1ccc(-c2csc(Nc3ncccn3)n2)c(O)c1`?
L3MBTL1 block: inactive; Sfp PPTase inh: 50.1µM; JMJD2A Tudor: inactive; G9a inh: inactive; HP1b chromo inh: inactive

How did Cc1cc(C(=O)COC(=O)C2=NNC(=O)CC2)c(C)n1-c1ccc(OC(F)F)cc1 do in these assays?
BAZ2B block: inactive; Sfp PPTase inh: inactive; JMJD2A Tudor: inconclusive; G9a inh: 50µM; HP1b chromo inh: inactive

How did COc1ccc(NC(=O)c2ccc(NC(=O)c3cccs3)cc2)cc1 do in these assays?
BAZ2B block: inactive; Sfp PPTase inh: inactive; JMJD2A Tudor: inactive; HP1b chromo inh: inactive

How did NC1(C(=O)O)CCCCC1c1ccccc1 (stereo not given) do in these assays?
JMJD2A Tudor: 1.4µM; HP1b chromo inh: inactive

Results for Cc1ccc2[nH]c(=O)c(CN(Cc3cccs3)Cc3nnnn3Cc3ccccc3)cc2c1 ?
L3MBTL1 block: inactive; BAZ2B block: inactive; Sfp PPTase inh: inactive; JMJD2A Tudor: inactive; G9a inh: inactive; HP1b chromo inh: inactive

What do the screens show for `COc1cccc(CNC(=O)c2ccc(-c3nc(CSc4ccccc4)c(C)o3)cc2)c1`?
BAZ2B block: inactive; JMJD2A Tudor: inactive; G9a inh: inactive; HP1b chromo inh: inactive

What do the screens show for `NC(=O)CC(NC(=O)c1ccc(Br)cc1)c1ccc(N2CCN(c3ccc(F)cc3)CC2)c([N+](=O)[O-])c1` (stereo not given)?
BAZ2B block: inactive; Sfp PPTase inh: inactive; JMJD2A Tudor: inactive; G9a inh: inactive[12.7 µM]; HP1b chromo inh: inactive

Results for O=C(CCc1ccccc1)Nc1nnc(-c2ccccn2)o1 ?
L3MBTL1 block: inactive; BAZ2B block: 50µM; Sfp PPTase inh: inactive; JMJD2A Tudor: 20µM; G9a inh: inconclusive; HP1b chromo inh: inactive

How did Cc1nc2ccccc2c(=O)n1/N=C/c1ccco1 do in these assays?
L3MBTL1 block: inactive; BAZ2B block: inactive; Sfp PPTase inh: inactive; JMJD2A Tudor: inactive; G9a inh: inactive; HP1b chromo inh: inactive

How did O=C(COC(=O)CC1CCCC1)Nc1cc2c(cc1Cl)C(=O)c1ccccc1C2=O do in these assays?
BAZ2B block: 56µM; Sfp PPTase inh: inactive; JMJD2A Tudor: 56µM; G9a inh: inconclusive; HP1b chromo inh: inactive

What do the screens show for `O=C(/C=C/c1ccco1)NC(=S)Nc1ccc(N2CCCC2)cc1`?
L3MBTL1 block: inconclusive; BAZ2B block: 10µM; Sfp PPTase inh: inactive; JMJD2A Tudor: inconclusive; G9a inh: inconclusive; HP1b chromo inh: 35µM

What do the screens show for `COc1ccsc1NC(=O)OCc1ccc(Cl)cc1`?
BAZ2B block: inconclusive; Sfp PPTase inh: inactive; JMJD2A Tudor: inconclusive; G9a inh: 50.1µM; HP1b chromo inh: inactive

How did Cc1ccc(-c2noc(CN(C3CCCCC3)S(=O)(=O)c3ccc(F)cc3)n2)cc1 do in these assays?
BAZ2B block: inactive; JMJD2A Tudor: inactive; G9a inh: inactive; HP1b chromo inh: inactive

How did CCN(c1cc(C)cc(C)c1)S(=O)(=O)c1nnc(NC(=O)c2cccs2)s1 do in these assays?
BAZ2B block: inactive; JMJD2A Tudor: inactive; G9a inh: inactive; HP1b chromo inh: inactive

Results for CC1CC[C@@]2(OC1)OC1CC3C4CC[C@H]5CC(O)CC[C@@]5(C)C4CC[C@]3(C)C1C2C (stereo not given in full) ?
Sfp PPTase inh: inactive

How did Cn1c(=O)oc2cc(S(=O)(=O)NCCC(=O)Nc3ccc(F)c(Cl)c3)ccc21 do in these assays?
BAZ2B block: inconclusive; JMJD2A Tudor: inactive; G9a inh: inactive; HP1b chromo inh: inactive

What do the screens show for `COc1cc(/C=C2/SC(=O)NC2=O)ccc1OC(=O)c1ccco1`?
BAZ2B block: inactive; Sfp PPTase inh: inactive; JMJD2A Tudor: inactive; G9a inh: inactive; HP1b chromo inh: inactive

Results for O=C(O)c1cccc(NC(=O)c2cn(-c3ccccc3)nc2-c2cccc(Br)c2)c1 ?
L3MBTL1 block: inactive; BAZ2B block: inactive; Sfp PPTase inh: inactive; JMJD2A Tudor: inactive; G9a inh: inactive; HP1b chromo inh: inactive

How did O=C(Nc1ccc(F)cc1)c1csc2c1CCCCC2 do in these assays?
BAZ2B block: inactive; JMJD2A Tudor: inactive; G9a inh: inconclusive; HP1b chromo inh: inactive

How did C/C(=N\Nc1ccc(C(F)(F)F)cc1[N+](=O)[O-])C(C)C do in these assays?
L3MBTL1 block: inactive; BAZ2B block: 10µM; Sfp PPTase inh: inactive; JMJD2A Tudor: inconclusive; G9a inh: 11.2µM; HP1b chromo inh: 39.8µM

How did COc1ccc(CCN2C(=O)C3C4CCC(C4=C(C)C)C3C2=O)cc1OC (stereo not given) do in these assays?
L3MBTL1 block: inactive; BAZ2B block: inactive; Sfp PPTase inh: inactive; JMJD2A Tudor: inactive; G9a inh: inactive; HP1b chromo inh: inactive

Results for Cc1cc(N2CCCC2)ccc1NC(=O)CN1C(=O)NC2(CCCCC2)C1=O ?
L3MBTL1 block: inactive; BAZ2B block: inactive; JMJD2A Tudor: inactive; G9a inh: 3.5µM; HP1b chromo inh: inactive

What do the screens show for `COc1ccccc1CNC(=O)c1cc2c(-c3ccc(Cl)cc3)nn(C)c2s1`?
JMJD2A Tudor: inactive; G9a inh: inactive; HP1b chromo inh: inactive

What do the screens show for `CN(C)c1ccc(C2/C(=C(/O)c3ccc(Br)cc3)C(=O)C(=O)N2C)cc1` (stereo not given)?
BAZ2B block: inactive; Sfp PPTase inh: inactive; JMJD2A Tudor: inconclusive; G9a inh: 40µM; HP1b chromo inh: inactive

What do the screens show for `COc1cc(C(=O)Oc2ccc(C(=S)N3CCOCC3)cc2)cc(OC)c1OC`?
L3MBTL1 block: inactive; BAZ2B block: inactive; Sfp PPTase inh: inactive; JMJD2A Tudor: inactive; HP1b chromo inh: inactive

What do the screens show for `Cc1ccc(C)c(Cn2nnc3c(=O)[nH]c(C4CCCN(C(=O)C5CCCCC5)C4)nc32)c1` (stereo not given)?
BAZ2B block: inconclusive; Sfp PPTase inh: 50µM; JMJD2A Tudor: inactive; G9a inh: inactive[12.7 µM]; HP1b chromo inh: inactive
